Experimental data from PubChem BioAssay (EPA / NIEHS).
Records with an inconclusive call do not appear. The source made the active and inactive calls. Rule for the calls: active = hit-call score of the fitted dose curve at least 0.9, where 1 is the maximum; inconclusive = response in the unintended direction; inactive = score below 0.9.

system: not listed separately; assay: ACEA_ER_AUC_viability: ACEA Biosciences xCELLigence Real-Time Cell Analysis on Estrogen Receptor Agonism for Viability (AID 2283782);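 note: hit means loss of impedance signal meaning reduced cell growth or viability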
How it was run: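 Viability endpoint: reduced impedance area under the curve relative to DMSO, recorded by real-time electrode sensing over ~80 h of continuous exposure. Duplicate plates of T47D in hormone-depleted medium; eight concentrations, 1:4 dilutions, 100 uM maximum.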

Row | SMILES | AC50 | outcome
1 | Cc1ccc(N)c(N)c1 | 6.06 µM (active) | –
2 | CC(C)(C)C(O)(CCc1ccc(Cl)cc1)Cn1cncn1 (stereo not drawn) | 69.2 µM (active) | –
3 | CC(C)COC(=O)c1ccccc1C(=O)OCC(C)C | – | inactive
4 | O=C(Nc1ccccc1)c1ccccc1I | – | inactive
5 | Nc1ccc(Cl)cc1N | – | inactive
6 | Cc1cccc(N)c1N | – | inactive
7 | C[N+](C)(C)CC1CO1 (stereo not drawn) | – | inactive
8 | O=P(OCCCl)(OCCCl)OCCCl | – | inactive
9 | Cc1cc(N=Nc2ccccc2C)ccc1N | 50 µM (active) | –
10 | CN(C)C(=O)Nc1ccc(Cl)cc1 | – | inactive
11 | Brc1ccc(Oc2ccccc2)cc1 | – | inactive
12 | CCCCCCCCn1sccc1=O | 11.8 µM (active) | –
13 | CNC(=O)Oc1cccc2c1OC(C)(C)C2 | – | inactive
14 | CC(C)(OOC(C)(C)c1ccccc1)c1ccccc1 | 77.1 µM (active) | –
15 | [Cl-].[Cl-].[Hg+2] | 16.9 µM (active) | –
16 | Nc1ccc([N+](=O)[O-])cc1 | 7.37 µM (active) | –
17 | Oc1ccc2ccc3cccc4ccc1c2c34 | 79.6 µM (active) | –
18 | O=[N+]([O-])C(Br)(CO)CO | 32.7 µM (active) | –

target: AR (gene 367) (UniProt P10275); assay: ACEA_AR_agonist_80hr: ACEA Biosciences xCELLigence Real-Time Cell Analysis on Androgen Receptor Agonism for Proliferation (AID 2283783);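 note: hits increase impedance growth signal above DMSO baseline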
Sequence (P10275 whole entry, looked up): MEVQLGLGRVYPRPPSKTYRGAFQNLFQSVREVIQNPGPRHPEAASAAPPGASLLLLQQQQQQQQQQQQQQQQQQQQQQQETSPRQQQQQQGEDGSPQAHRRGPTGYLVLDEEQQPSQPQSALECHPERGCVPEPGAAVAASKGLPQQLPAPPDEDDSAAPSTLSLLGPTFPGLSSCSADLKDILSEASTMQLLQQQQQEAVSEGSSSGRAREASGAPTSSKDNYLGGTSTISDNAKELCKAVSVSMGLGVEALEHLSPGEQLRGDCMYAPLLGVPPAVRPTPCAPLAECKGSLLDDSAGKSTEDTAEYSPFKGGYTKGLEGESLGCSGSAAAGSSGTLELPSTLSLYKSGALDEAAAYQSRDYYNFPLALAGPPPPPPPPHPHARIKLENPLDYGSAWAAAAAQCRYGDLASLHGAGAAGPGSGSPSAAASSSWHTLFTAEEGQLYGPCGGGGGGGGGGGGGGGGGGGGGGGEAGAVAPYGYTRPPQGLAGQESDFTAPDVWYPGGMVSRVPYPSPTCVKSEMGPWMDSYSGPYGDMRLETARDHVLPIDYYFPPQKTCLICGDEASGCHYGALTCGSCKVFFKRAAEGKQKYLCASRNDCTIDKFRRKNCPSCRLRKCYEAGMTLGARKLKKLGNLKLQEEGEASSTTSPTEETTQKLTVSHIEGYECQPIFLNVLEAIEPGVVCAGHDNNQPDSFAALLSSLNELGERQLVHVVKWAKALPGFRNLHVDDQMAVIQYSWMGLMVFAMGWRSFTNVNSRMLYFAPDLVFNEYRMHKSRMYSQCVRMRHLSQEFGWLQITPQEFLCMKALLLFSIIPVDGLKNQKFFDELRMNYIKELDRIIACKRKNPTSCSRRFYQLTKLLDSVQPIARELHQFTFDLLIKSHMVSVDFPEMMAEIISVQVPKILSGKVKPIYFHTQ
How it was run: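 Eight concentrations, 1:4 serial dilution from a 100 uM final top, in biological duplicate. Impedance-based real-time growth of 22Rv1 cells after overnight baseline, recorded hourly and read at 80 hours. Controls: testosterone, MG132, assay media.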

Row | SMILES | outcome | AC50
19 | CCCCC(CC)COC(=O)c1ccc(C(=O)OCC(CC)CCCC)c(C(=O)OCC(CC)CCCC)c1 (stereo not drawn) | inactive | –
20 | CCNS(=O)(=O)C(F)(F)C(F)(F)C(F)(F)C(F)(F)C(F)(F)C(F)(F)C(F)(F)C(F)(F)F | – | 48.2 µM (active)
21 | Nc1ccc(Cl)cc1N | inactive | –
22 | CC(C)(OOC(C)(C)c1ccccc1)c1ccccc1 | inactive | –
23 | O=[N+]([O-])C(Br)(CO)CO | inactive | –

system: not listed separately; assay: STM_H9_NormalizedViability: Cytotoxicity Assessment at 120 hours in the Stemina devTOX quickPredict H9 human embryonic stem cell (hESC)-based Assay (AID 2283784)
How it was run: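 Here, H9 cells received test compound with daily medium renewal. Each plate included methotrexate references (1uM, 5 nM), 0.1% DMSO and media blanks; CellTiter-Fluor RFU was normalized to DMSO.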

Row | SMILES | outcome | AC50
24 | Clc1ccc(Cl)c(Cl)c1 | inactive | –
25 | COc1cc(C=O)cc2c1[C@H](COC(N)=O)[C@]1(OC(C)=O)ON2C[C@H]2[C@@H]1N2C(C)=O | – | 0.00149 µM (active)
26 | OCCCBr | inactive | –
27 | CCCCCCCCCCCCCN1CC(C)OC(C)C1 (stereo not drawn) | inactive | –
28 | Cc1ccc(N)c(N)c1 | – | 26.9 µM (active)
29 | CC(C)(C)C(O)(CCc1ccc(Cl)cc1)Cn1cncn1 (stereo not drawn) | – | 78.7 µM (active)
30 | CC(C)COC(=O)c1ccccc1C(=O)OCC(C)C | inactive | –
31 | O=C1CCCO1 | inactive | –
32 | CO[C@@H]1[C@H](OC(=O)NC(=O)CCl)CC[C@]2(CO2)[C@H]1[C@@]1(C)O[C@@H]1CC=C(C)C | – | 0.0978 µM (active)
33 | Cc1cccc(N)c1N | – | 75.7 µM (active)
34 | C[N+](C)(C)CC1CO1 (stereo not drawn) | – | 24 µM (active)
35 | O=P(OCCCl)(OCCCl)OCCCl | inactive | –
36 | Nc1ccc(Oc2ccc(N)cc2)cc1 | – | 75.5 µM (active)
37 | CN(C)C(=O)Nc1ccc(Cl)cc1 | inactive | –
38 | Brc1ccc(Oc2ccccc2)cc1 | inactive | –
39 | CCCCCCCCn1sccc1=O | – | 47.7 µM (active)
40 | CNC(=O)Oc1cccc2c1OC(C)(C)C2 | – | 21.4 µM (active)
41 | [Cl-].[Cl-].[Hg+2] | – | 1.36 µM (active)
42 | CCN(CC)N=O | inactive | –
43 | Oc1ccc2ccc3cccc4ccc1c2c34 | inactive | –
44 | O=[N+]([O-])c1ccc(Oc2ccc(Cl)cc2Cl)cc1 | – | 77 µM (active)
45 | Cc1ccc(N)cc1 | – | 40.9 µM (active)

target: AR (gene 367) (UniProt P10275); assay: ACEA_AR_antagonist_80hr: ACEA Biosciences xCELLigence Real-Time Cell Analysis on Androgen Receptor Antagonism for Proliferation (AID 2283787);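 note: 22Rv1 human prostate cancer cells with growth followed by electrical impedance; hits lower the impedance growth signal relative to DMSO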
How it was run: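 Impedance-based real-time growth of 22Rv1 prostate cells, read 80 h after dosing. Eight concentrations, 1:4 series, top 100 uM final (0.5% DMSO), n = 2; signal decrease scored against DMSO.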

Row | SMILES | outcome | AC50
46 | CC(C)N(Cc1ccccc1)C(=O)C(C)(C)C | inactive | –
47 | CCNS(=O)(=O)C(F)(F)C(F)(F)C(F)(F)C(F)(F)C(F)(F)C(F)(F)C(F)(F)C(F)(F)F | inactive | –
48 | CC(C)(O)c1cnn2c(-c3ccc(F)c(-c4c(F)cccc4C#N)c3)cnc2n1 | – | 57.9 µM (active)
49 | O=C1CCCO1 | inactive | –
50 | O=C(Nc1ccccc1)c1ccccc1I | inactive | –
51 | Nc1ccc(Cl)cc1N | – | 50 µM (active)
52 | CO[C@@H]1[C@H](OC(=O)NC(=O)CCl)CC[C@]2(CO2)[C@H]1[C@@]1(C)O[C@@H]1CC=C(C)C | – | 12.6 µM (active)
53 | C[N+](C)(C)CC1CO1 (stereo not drawn) | inactive | –
54 | Cc1cc(N=Nc2ccccc2C)ccc1N | – | 52.6 µM (active)
55 | CNC(=O)Oc1cccc2c1OC(C)(C)C2 | inactive | –
56 | CC(C)(OOC(C)(C)c1ccccc1)c1ccccc1 | – | 26.6 µM (active)
57 | Nc1ccc([N+](=O)[O-])cc1 | – | 22 µM (active)
58 | O=[N+]([O-])C(Br)(CO)CO | – | 30.6 µM (active)
